Rows were chosen to be rich in hits. Some 1% of all compounds tested hit in one or more screens of this group.
FEN1 inh-1: blocks human flap endonuclease 1 | Potency, µM (highest dose often 114 µM), for the others: at the highest dose activity change, negative = inhibition, usual class: inhibitors | Recombinant FEN1 flap cleavage, fluorescence, 15 min | AID 588795 | 390,000 compounds, 0.35% hits | P39748; further: on the % scale 0 is the no-effect control and ±100 the full control effect; nearly all actives have a fitted effect of over 65% in size
Target sequence (P39748 whole entry, looked up): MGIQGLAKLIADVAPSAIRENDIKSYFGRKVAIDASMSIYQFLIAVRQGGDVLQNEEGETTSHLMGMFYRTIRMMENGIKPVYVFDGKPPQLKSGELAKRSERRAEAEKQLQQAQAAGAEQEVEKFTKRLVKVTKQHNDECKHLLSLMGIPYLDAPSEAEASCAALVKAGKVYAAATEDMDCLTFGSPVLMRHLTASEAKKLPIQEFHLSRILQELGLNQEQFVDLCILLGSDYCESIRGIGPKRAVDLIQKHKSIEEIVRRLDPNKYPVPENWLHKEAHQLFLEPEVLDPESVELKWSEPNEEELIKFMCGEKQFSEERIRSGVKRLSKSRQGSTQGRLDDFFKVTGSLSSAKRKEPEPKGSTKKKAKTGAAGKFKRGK
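Nuclease activity of 10 nM FEN1 was measured after 15 min of room-temperature exposure to titrated compounds, by adding 50 nM flap substrate and reading plates at 0 and 15 min.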
L3MBTL1 block: L3MBTL1 (human) inhibition | AlphaScreen L3MBTL1–H3K9me1 peptide binding | Potency, µM (top dose mostly 57.1 µM), for the others: top-dose activity, negative = inhibition, most hits filed as inhibitors | Q9Y468 | 230,000 compounds, 0.66% hits; further: on the % scale 0 is the no-effect control and ±100 the full control effect; nearly all actives have a fitted effect of over 60% in size
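First, the protein-peptide complex forms for 30 min at room temperature (L3MBTL1 50 nM, biotinylated H3K9me1 peptide 75 nM). Next, compounds are pin-transferred and incubated 30 min. Finally, AlphaScreen beads are added and read after 30 min.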
BLM inh: blocks DNA unwinding by human BLM helicase. P54132. recombinant BLM DNA unwinding, fluorescence dequenching. Potency, µM (highest dose often 56.1 µM), for inactives: top-dose activity change, negative = inhibition, usual class: inhibitors. 350,000 compounds, 0.2% hits. AID 2528;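 further: plate controls were vehicle for no effect and no enzyme for full effect; nearly all actives have a fitted effect of over 35% in size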
APEX1 inh: inhibitors of human APE1 endonuclease; P27695; recombinant APE1, TAMRA/BHQ-2 abasic DNA cleavage fluorescence; Potency, µM (doses to about 65.8 µM), inactives show top-dose activity change, negative = inhibition, usual class: inhibitors; 350,000 compounds, 0.35% hits;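 further: plate controls were vehicle for no effect and reference inhibitor for full effect; nearly all actives have a fitted effect of over 55% in size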
Target sequence (P27695 whole entry, looked up): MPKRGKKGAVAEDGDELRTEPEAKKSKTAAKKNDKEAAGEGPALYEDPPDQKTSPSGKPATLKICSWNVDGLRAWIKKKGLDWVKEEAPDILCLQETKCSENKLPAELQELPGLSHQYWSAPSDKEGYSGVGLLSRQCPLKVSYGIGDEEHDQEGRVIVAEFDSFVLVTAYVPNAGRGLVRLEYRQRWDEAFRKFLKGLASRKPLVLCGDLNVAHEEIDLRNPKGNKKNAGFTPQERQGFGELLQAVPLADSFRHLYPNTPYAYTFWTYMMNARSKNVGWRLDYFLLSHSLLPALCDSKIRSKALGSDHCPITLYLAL
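Substrate: short duplex with […] THF abasic site, 5'-TAMRA and 3'-BHQ-2, 50 nM final. APE1 at 0.75 nM, preincubated 15 min RT with compound. Fluorescence increase from first to third read measured activity.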
RECQ1 inh: RECQ1 (human) helicase inhibition | Potency, µM (series often up to 57.3 µM), without a hit: top-dose activity, negative = inhibition, most hits filed as inhibitors | P46063 | 240,000 compounds, 0.54% hits | RECQ1 DNA unwinding, red fluorescence kinetic read;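 further: plate controls were vehicle for no effect and no enzyme for full effect; nearly all actives have a fitted effect of over 30% in size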
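RECQ1T1 50 nM; forked duplex (20 bp + 30-nt ss tails) 200 nM, ATP 2 mM final; pH 8.0, 2 mM MgCl2, 2.5 ug/ml poly(dI-dC); 15 min compound preincubation; discontinuous kinetic read over 2 h at RT.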
WRN inhibitor: WRN helicase (human) inhibition; 360,000 compounds, 0.46% hits; WRN helicase unwinding, fluorescent forked duplex, kinetic; Potency, µM (titrated, usually from 114 µM), without a hit: at the top dose activity change, negative = inhibition, hits mostly inhibitors; Q14191; further: on the % scale 0 is the no-effect control and ±100 the full control effect; nearly all actives have a fitted effect of over 55% in size
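Kinetic red-fluorescence monitoring (525/598 nm) tracks WRN helicase activity after 100 nM fluorophore-quencher forked duplex and 2 mM ATP are added to 20 nM enzyme pretreated 15 min at room temperature with compound.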
FEN1 inh-2: FEN1 inhibition, cherry-pick retest. shares compounds with FEN1 inh-1. FEN1 flap cleavage, TAMRA/BHQ2 fluorogenic DNA substrate. Potency, µM, usual class: inhibitors. 880 compounds, 79% hits; further: nearly all actives have a fitted effect of over 60% in size
Numbers without * were called inactive; i = inactive; u = inconclusive; x = not tested or not shown; [ ] = another dose, or the depositor's remark. The call rests on the fitted dose curve; in most records, active means well fitted curve in the direction sought with a large enough effect; inconclusive means small, poorly fitted or top-dose-only effect, or another doubt; inactive means no such curve, though single readings can be large; an effect the other way counts as inactive or inconclusive. Potency means the concentration at half of the fitted maximal effect.

SMILES	FEN1 inh-1	L3MBTL1 block	BLM inh	APEX1 inh	RECQ1 inh	WRN inhibitor	FEN1 inh-2
CCOC(=O)c1c(CC(C)C)csc1NC(=O)COC(=O)c1cnc(C)cn1	x	x	x	x	x	1.6%	x
Nc1cccc(S(=O)(=O)O)c1	x	x	x	u	22.2%	x	x
Cc1c(C(=O)O)sc2nc(/C=C/c3cccc(F)c3)[nH]c(=O)c12	u	x	-6.6%	u	x	-3.4%[11.6 µM]	x
CC1=C/C(=C(\c2ccc(O)c(C)c2)c2ccccc2S(=O)(=O)O)C=CC1=O	3.2%	-2.4%	-3.2%	59.4%	x	17.2%	x
CCC(=O)N1CCCC(C)(C(=O)Nc2nccc3ccccc23)C1 (stereo not given)	x	x	x	x	x	4.0%	x
COC(=O)[C@]12CCCCC=C1N(Cc1ccc3c(c1)OCO3)C(=O)[C@H](CC(=O)N1CCC(c3ccccc3)CC1)C2	x	x	x	x	x	-10.6%	x
CCN(CC)S(=O)(=O)c1ccc(N2CCCCC2)c(NC(=O)/C=C/c2ccc(OC)c(OC)c2)c1	-0.3%	-7.9%	-1.5%	-11.8%	-0.4%	-22.4%[57.1 µM]	x
CCN1CCCC1CNC(=O)c1cc2c(-c3ccc(Cl)cc3)nn(C)c2s1 (stereo not given)	50.1µM*	x	183.8%	-9.8%	9.6%	36.9%	42.6*
CCOc1ccc(/C=C2\SC(=S)NC2=O)cc1OC	-1.1%	-13.3%	3.1%	5.3%	-3.9%	-13.7%	x
Cc1ccc2c(c1)sc(C)[n+]2CCCS(=O)(=O)[O-]	-0.1%	x	-1.2%	1.5%	4.3%	-4.9%	x
COc1cc(/C=C2\SC(=S)N(Nc3ccccc3)C2=O)ccc1O	u	u	-28.5%	6.1%	-2.3%	15.8µM*	84.9*
O=C1Nc2ccccc2Oc2cc([N+](=O)[O-])cc(Oc3ccccc3)c21	u	-2.3%	-9.7%	-4.2%	1.8%	u	84.9*
Nc1cccc2cc(S(=O)(=O)O)ccc12	8.91µM*	x	x	x	x	u	67.5*
NC(=S)n1[nH]c(-c2ccc([N+](=O)[O-])cc2)c(N=Nc2cccc([N+](=O)[O-])c2)c1=O	44.7µM*	u	17.8µM*	u	-1.5%	u	42.6*
COc1cc(/C=C2\SC(=S)N(C(Cc3ccccc3)C(=O)O)C2=O)ccc1O (stereo not given)	u	-12.3%	-20.2%	u	25.1µM*	50.1µM*	u
COc1ccc(C2=Nn3c(nnc3-c3ccc(OC)c(OC)c3)SC2)cc1	x	x	1.5%	-14.1%	i	x	x
O=C(CN1CCNCC1)N1CCOCC1	x	x	x	x	x	-4.2%	x
COc1cccc(-n2ccnc2SCC(=O)Nc2c(C)cc(C)cc2C)c1	-8.1%	x	-2.4%	x	x	x	x
O=C(C(=O)N1CCCN(Cc2ccc(F)cc2)CC1)c1ccccc1	x	x	x	x	x	-8.8%	x
Cn1c2nc(=O)n(-c3ccccc3)c(=O)c-2nc2c1CCCC2	x	x	x	x	x	5.8%	x
NC1=NC(=O)C(=Cc2ccccc2)S1	-0.1%	x	x	x	x	-12.0%	x
CCC(C)n1cnc2c(c1=O)c1nc3ccccc3nc1n2Cc1ccc(OC)cc1 (stereo not given)	1.4%	-4.9%	-2.5%	-0.6%	i	-7.3%	x
CN1CCCC1CCNc1ncnc2ccc(-c3ccc4c(c3)OCO4)cc12 (stereo not given)	x	x	x	x	x	x	47.8*
Cc1cccc(NC(=O)CN2C(=O)N/C(=C\c3ccc(-c4cccc(C(=O)O)c4)o3)C2=O)c1	u	x	-1.0%	u	i	u	75.7*
CC(OC(=O)c1ccc([N+](=O)[O-])s1)C(=O)NC1CCCCC1C (stereo not given)	-19.6%	-24.3%	x	2.0%	x	2.0%[11.6 µM]	12*
SMILES	FEN1 inh-1	L3MBTL1 block	BLM inh	APEX1 inh	RECQ1 inh	WRN inhibitor	FEN1 inh-2
COc1cc(/C=C2\SC(=S)N(C(C(=O)O)c3ccccc3)C2=O)cc(OC)c1OC (stereo not given)	-13.2%	-8.4%	-2.4%	-3.1%	-0.4%	-15.5%	x
COc1ccc(-c2ccc(C(c3c(C)[nH][nH]c3=O)c3c(C)[nH][nH]c3=O)o2)c([N+](=O)[O-])c1	-19.8%	-20.9%	u	u	i	-29.3%	x
Cn1cnc([N+](=O)[O-])c1Oc1cccc(O)c1	7.9%	u	2.6%	13.4%	-19.1%	14.8%	x
O=C(COC(=O)c1ccc([N+](=O)[O-])o1)NC1CCCc2ccccc21 (stereo not given)	u	-17.7%	x	-31.1%	x	-30.1%	23.9*
COc1ccc(Nc2nc(N3CCCCC3)c3ccccc3n2)cc1	-10.0%	-15.6%	-26.9%	4.7%	u	-4.3%[57.1 µM]	x
CN1CCN(C2=C(NS(=O)(=O)c3ccccc3)C(=O)c3ccccc3C2=O)CC1	12.4%	x	-4.4%	30.9%	x	-0.5%[57.1 µM]	x
COc1ccc(NC(=O)COC(=O)c2ccc([N+](=O)[O-])o2)cc1Cl	u	x	0.2%	-9.5%	i	-1.7%[57.1 µM]	21.3*
Cc1ccc(C(=O)Nc2ccc(-c3nc4ccccc4[nH]3)cc2)cc1Br	x	x	x	x	x	x	60.1*
COc1ccc(NC(=O)C(c2ccccc2)n2c(=O)c(-c3ccco3)nc3ccccc32)cc1 (stereo not given)	x	x	x	x	x	-1.1%	x
CCN1CCN(c2cccc(Nc3nn4c(=O)c5ccccc5nc4s3)c2)CC1	x	x	x	x	x	x	u
CCc1ccc(S(=O)(=O)Nc2cc(SCC(=O)O)c(O)c3ccccc23)cc1	u	u	17.8µM*	0.5%	-5.6%	44.7µM*	60.1*
C[C@@H]1CN([C@@H](C)CO)C(=O)c2cc(-c3ccccc3F)cnc2O[C@H]1CN(C)Cc1cccc(F)c1	x	x	x	x	x	-3.1%	x
NCCCNc1ncnc2ccc(-c3ccc4c(c3)OCO4)cc12	x	x	x	x	x	x	37.9*
O=C(NCc1ccco1)C(=O)NCC1OCCN1S(=O)(=O)c1ccc(F)cc1 (stereo not given)	2.1%	-5.4%	-4.9%	-2.2%	i	-7.0%	x
O=C(O)C(c1ccccc1)N1C(=O)/C(=C\c2ccc(-c3ccc(Br)cc3)o2)SC1=S (stereo not given)	20µM*	x	31.6µM*	u	x	u	75.7*
CCOC(=O)C1CN(S(=O)(=O)c2ccccc2)c2cc(S(=O)(=O)CC)ccc2O1 (stereo not given)	-2.4%	-1.8%	-3.3%	-3.5%	-12.1%	3.4%	x
CCOc1cccc(C2C=C(c3ccc4c(c3)OCO4)NC(c3ccc(Cl)cc3)N2)c1O (stereo not given)	-4.7%	x	x	x	x	x	x
O=C(C=Cc1ccc2c(c1)OCO2)c1ccccc1	-2.6%	x	x	x	x	-2.8%	x
CC(NC(=O)COC(=O)c1ccc([N+](=O)[O-])o1)c1ccccc1 (stereo not given)	u	-17.1%	x	-27.3%	x	13.1%	15.1*
O=C1NC(=Nc2ccccc2Cl)S/C1=C\c1cc([N+](=O)[O-])ccc1O	u	-7.2%	-11.9%	-10.8%	x	-26.6%	u
O=C(CN1C(=O)N/C(=C\c2ccccc2OCc2ccc(C(=O)O)cc2)C1=O)Nc1ccccc1F	u	x	-23.2%	-24.5%	x	u	60.1*
O=c1cc(-c2ccc(O)c(-c3c(O)cc(O)c4c(=O)cc(-c5ccc(O)cc5)oc34)c2)oc2cc(O)cc(O)c12	44.7µM*	-16.5%	-8.1%	-5.4%	-17.2%	u	47.8*

Bioassay records from PubChem BioAssay.
